TEAD-YAP block = TEAD-YAP interaction inhibition | inhibition, % at 9.12 µM | hit rate 1.4% among 640,000 | AID 1259422 | HEK-TIYL cells, TEAD-Gal4/YAP UAS-luciferase luminescence; in the data active means inhibition above about 32%
GPR151 ag = activates the human receptor GPR151; Q8TDV0; PathHunter beta-arrestin GPR151 cells, luminescence; activation, % at 11.2 µM; hit rate 1% among 650,000; AID 1508602; in the data active means activation above about 4.9%
MITF primary = human MITF inhibition, primary screen | O75030 | AlphaScreen MITF homodimerization, bead proximity signal | inhibition, % at 2.6 µM | hit rate 0.91% among 650,000 | AID 1259374; in the data active means inhibition above about 50%
FBW7 activator = human FBW7 E3 ligase activation, primary screen; hit rate 0.13% among 650,000; AID 1259310; Q969H0; AlphaScreen FBW7–phospho-cyclin E peptide binding, activator screen; normalized activity (activation), % at 26.1 µM; in the data active means normalized activity above about 1.9%;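 further: purified mutant Fbw7 with reduced substrate affinity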
Target sequence (Q969H0 whole entry, looked up): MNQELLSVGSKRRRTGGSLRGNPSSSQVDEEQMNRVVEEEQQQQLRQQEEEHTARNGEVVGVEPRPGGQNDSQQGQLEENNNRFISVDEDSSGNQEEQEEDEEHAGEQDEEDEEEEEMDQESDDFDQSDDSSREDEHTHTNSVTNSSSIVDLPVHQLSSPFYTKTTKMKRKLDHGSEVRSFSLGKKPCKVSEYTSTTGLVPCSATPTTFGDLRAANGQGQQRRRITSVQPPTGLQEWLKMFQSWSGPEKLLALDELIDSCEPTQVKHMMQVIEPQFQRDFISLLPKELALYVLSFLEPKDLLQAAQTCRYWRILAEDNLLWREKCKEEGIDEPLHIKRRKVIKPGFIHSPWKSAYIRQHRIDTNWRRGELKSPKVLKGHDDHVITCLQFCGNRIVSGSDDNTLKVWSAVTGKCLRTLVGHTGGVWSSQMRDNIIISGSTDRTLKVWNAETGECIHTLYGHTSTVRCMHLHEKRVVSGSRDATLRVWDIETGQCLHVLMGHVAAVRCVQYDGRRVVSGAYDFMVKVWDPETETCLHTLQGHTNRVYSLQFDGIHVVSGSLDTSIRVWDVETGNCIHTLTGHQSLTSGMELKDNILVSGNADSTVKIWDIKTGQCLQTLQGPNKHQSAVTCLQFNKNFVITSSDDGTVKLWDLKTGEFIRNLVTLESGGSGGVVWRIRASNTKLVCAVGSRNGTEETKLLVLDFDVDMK
GPR151 confirm = human GPR151 activation, confirmation screen | shares compounds with GPR151 ag | 6,700 tested, under 10 active | GPR151 PathHunter beta-arrestin cells, luminescence, 90 min; % of EA-reagent control over plate median | AID 1508609 | activation, % at 11.2 µM;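 active means mean percent activation across replicates above the confirmation screen cutoff of 4.91%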
GPR119 ag = counter-screen for GPR151 activators: effect on human GPR119. shares compounds with GPR151 ag. GPR119 PathHunter beta-arrestin cells, luminescence, 90 min; 0 = compound-well median, 100 = enzyme-acceptor control. activation, % at 11.2 µM. hit rate 0.3% among 6,700. AID 1508611;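 active means mean percent activation in the counterscreen above 29.09%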;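 further: counterscreen on off-target GPR119 to flag nonselective hits from the GPR151 activator screen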
Large screens that a line does not name were inactive (follow-up assays come after a bar, where shown); ! = not confirmed by another sample. In the library only some 3.4% were active in any assay of this set; here they are far more common.

NC(=O)c1ccccc1NC(=O)/C=C/c1ccc(OCc2ccccc2)cc1	none
Cc1ccc(C(=O)c2ccccc2)cc1[N+](=O)[O-]	GPR151 ag 8.7 | GPR151 confirm inactive | GPR119 ag inactive
COC(=O)c1cccc(NC(=O)CN2C(=O)c3ccc([N+](=O)[O-])cc3C2=O)c1C	GPR151 ag 5.1 | GPR151 confirm inactive | GPR119 ag inactive
O=C(Nc1ccc(-c2nc3ccccc3[nH]2)cc1)c1cc([N+](=O)[O-])ccc1N1CCOCC1	none
CCOc1ccc(NC2SC(=O)NC2=O)cc1 (configuration not stated)	GPR151 ag 5.0 | GPR151 confirm inactive | GPR119 ag inactive
COc1ccccc1C(=O)Nc1ccccc1-c1nnn(CC(=O)NCc2ccco2)n1	GPR151 ag 5.3 | GPR151 confirm inactive | GPR119 ag inactive
O=C1OC(c2ccc(Br)o2)=N/C1=C\c1cccc([N+](=O)[O-])c1	none
Cc1cc(N2CCN(C(=O)c3ccc(Br)cc3)CC2)c(F)cc1[N+](=O)[O-]	GPR151 ag 6.9 | GPR151 confirm inactive | GPR119 ag inactive
N#CCSc1nc(NCCc2ccccc2)c2ccccc2n1	none
CCC(C)NC(=O)C1=C(C)C(=O)OC12CCCCC2 (configuration not stated)	GPR151 ag 12 | GPR151 confirm inactive | GPR119 ag inactive
O=C(COC(=O)c1ccc(F)c(S(=O)(=O)N2CCOCC2)c1)c1ccccc1	GPR151 ag 6.1 | GPR151 confirm inactive | GPR119 ag inactive
c1ccc(COC2CCCN(Cc3nc(-c4ccc5c(c4)OCO5)no3)C2)nc1 (configuration not stated)	GPR151 ag 16 | GPR151 confirm inactive | GPR119 ag inactive
NC(C(=O)O)C(O)c1ccccc1 (configuration not stated)	none
COc1cccc(/C=N/NC(=O)C(=O)NCC(C)C)c1O	GPR151 ag 30 | GPR151 confirm inactive | GPR119 ag inactive
Cc1nn(C)c(C)c1-c1nccc(NCc2nc3ccccc3[nH]2)n1	GPR151 ag 5.9 | GPR151 confirm inactive | GPR119 ag inactive
Cc1ccc2[nH]c3c(c2c1)CCNC31CCN(C(=O)N[C@@H](C)c2ccccc2)CC1	none
COCC1CCCCN1Cc1c(C(=O)N2CCCN(C)CC2)nc2sccn12 (configuration not stated)	GPR151 ag 15.4 | GPR151 confirm inactive | GPR119 ag inactive
O=C(Nc1ccc2ccccc2c1)c1scc2c1CCCC2	none
COC(=O)C1=C(C)N(C)C(C)=C(C(=O)OC)C1c1ccc(F)c(Br)c1	GPR151 ag 5.2 | GPR151 confirm inactive | GPR119 ag inactive
CCN(CC)c1ccc(Nc2nc(Nc3ccc(N(CC)CC)cc3)nc(Sc3nc4ccccc4s3)n2)cc1	none
O=C(Nc1nnc(-c2ccco2)o1)c1nc2ccccc2s1	GPR151 ag 4.9 | GPR151 confirm inactive | GPR119 ag inactive
COc1ccc(OC)c(-n2c(C)cn3c4c(=O)n(C)c(=O)n(C)c4nc23)c1	none
CCCCCNC(=O)c1ccc(Cn2c(SCC(=O)NCc3ccco3)nc3ccccc3c2=O)cc1	none
COc1ccc(C(C)=O)cc1COC(=O)c1cccc(F)c1	none
COCCNC(=O)CC(=O)N/N=C/c1cccs1	none
COCCCNC(=O)C1CCN(S(=O)(=O)c2ccc(Br)cc2)CC1	none
CCOC(=O)N1CCC(NC(=O)C(=O)CC(=O)c2ccc(OC)cc2)CC1	GPR151 ag 5.4 | GPR151 confirm inactive | GPR119 ag inactive
COc1cccc(NC(=O)CN(C)CC(=O)Nc2ccccc2-c2ccccc2)c1	GPR151 ag 5.7 | GPR151 confirm inactive | GPR119 ag inactive
CCCCN(C)C(=O)CN1C(=O)C(CC)Oc2ccc(C)cc21 (configuration not stated)	GPR151 ag 8.8 | GPR151 confirm inactive | GPR119 ag inactive
COc1ccc(C2CC(C(=O)NCCCN3CCOCC3)N(C)S(=O)(=O)N2)cc1 (configuration not stated)	none
CCN1CCC(N(Cc2ccco2)C(=O)NC2CCCC2)CC1	GPR151 ag 5.0 | GPR151 confirm inactive | GPR119 ag inactive
CC(=O)c1c(C)[nH]c(C(=O)COC(=O)c2ccc(-n3nc(C)cc3C)cc2)c1C	GPR151 ag 7.7 | GPR151 confirm inactive | GPR119 ag inactive
Cc1ccc(-n2c3c(cc(C(=O)NCCO)c2=O)C(=O)CC(C)(C)C3)cc1	none
CC(C(=O)COc1ccc(Cl)cc1Cl)C(=O)N(C)C (configuration not stated)	none
CNCCCC1c2ccccc2C=Cc2ccccc21	GPR151 ag 10! | GPR151 confirm inactive | GPR119 ag inactive
N#Cc1c(-c2ccccc2)cc(-c2ccccc2)nc1SCc1ccc(Cl)cc1	GPR151 ag 5.5 | GPR151 confirm inactive | GPR119 ag inactive
FC(F)(F)c1ccccc1CN1CCN(Cc2ccc(Cl)cc2)CC1	none
COc1ccc(-c2noc(Nc3ccc(Cl)cc3)n2)cc1	GPR151 ag 8.2 | GPR151 confirm inactive | GPR119 ag inactive
COc1cccc(OC)c1C(=O)NC(=S)Nc1ccc(Br)cn1	none
CC(NC(=O)CCl)c1ccc2c(c1)CCCC2 (configuration not stated)	none
CCOc1ccc(/C=N/NC(=O)c2ccccn2)cc1OC	GPR151 ag 6.8 | GPR151 confirm inactive | GPR119 ag inactive
C(=N\Nc1cccc2cccnc12)/c1ccccn1	none
COc1c(Cl)cc(C(=O)N(Cc2sccc2C)C2CCS(=O)(=O)C2)cc1Cl (configuration not stated)	none
CCOc1cc(C#N)c(NC(=O)c2ccncc2)cc1OCC	none
CN(c1cccc(NC(=O)CN(c2cccc(Cl)c2)S(C)(=O)=O)c1)S(C)(=O)=O	none
O=C(CSc1nc2ccsc2c(=O)n1NC(=O)c1cccc(Br)c1)c1ccc(Br)cc1	none
CSc1nnc(-c2ccco2)n1-c1ccccc1	GPR151 ag 5.1 | GPR151 confirm inactive | GPR119 ag inactive
CC(C(=O)OCC(=O)Nc1ccc(SC(F)F)cc1)N1C(=O)c2ccccc2C1=O (configuration not stated)	GPR151 ag 5.8 | GPR151 confirm inactive | GPR119 ag inactive
COCCNC(=O)c1sc2ncnc(N3CCc4ccccc4C3)c2c1C	GPR151 ag 5.3 | GPR151 confirm inactive | GPR119 ag inactive

Source: PubChem (The Scripps Research Institute Molecular Screening Center)
